Structures are written as SMILES.

One assay has as its system Fibrinogen (Alexa647-labelled). In words: Alexa647-fibrinogen binding to printed small molecules – biochemical, small-molecule microarray, 635/667 nm fluorescence, artefact control for SMM control-protein annotation, profiling panel (AID 1131).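 Further: z-score merges 667 nm fluorescence with per-spot signal-to-noise over triplicate slides.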 The following applies: fibrinogen-A647 binding fluorescence, higher = more signal.
In the case of `COc1ccccc1CN1C(=O)c2ccccc2[C@@]2(Cc3ccccc3N(CC(F)(F)F)C2=O)[C@@H]1c1ccc(CO)cc1`, the composite z-score stood at 0.049.

Consider `CC(C)(C)OC(=O)CC[C@]1(C(=O)NCc2ccccc2)N=C(c2ccc(OCCCO)cc2)O[C@H]1c1ccccc1CN=[N+]=[N-]`, for which the composite z-score was determined as 0.985.

`O=C(NCC(F)(F)F)[C@@H]1c2ccccc2C(=O)N(Cc2ccc(OC(F)(F)F)cc2)[C@H]1c1ccc(CO)cc1` returned a composite z-score of -0.344.

`COc1ccc([Si](C)(C)[C@H]2[C@H](CCn3cc([C@H](O)c4ccccc4)nn3)O[C@@]3(C(=O)N(Cc4ccc(N5C(=O)c6cccc7cccc5c67)cc4)c4ccccc43)[C@@H]2C)cc1` showed a composite z-score of -0.153.

For `CCCCCCc1nc(C2CC2)cc2c1[Si](C(C)C)(C(C)C)O[C@H]2c1ccccc1`, the composite z-score was -0.675.

Turning to `COc1cc2c(cc1OC)CN(C(=O)[C@@H]1[C@H]3C(=O)O[C@H](c4ccccc4)[C@H](c4ccccc4)N3[C@H](c3ccc(OCCO)cc3)[C@@]13C(=O)Nc1ccccc13)CC2`, the composite z-score amounted to 0.971.

For the molecule `CCOC(=O)C[C@H]1[C@H](OC(=O)c2ccc(C(=O)c3ccccc3)cc2)[C@@H](NC(=O)Cc2ccc(OC)cc2)c2cc(OCCCO)ccc2N1C(=O)c1ccccc1`, the composite z-score came to 0.157.

Regarding `Cc1cc(C)c(C(O)C2C=CC3C(=O)NC(=O)C3N2Nc2ccc(Cl)cc2Cl)c(C)c1` (stereo not drawn), the composite z-score worked out at 0.966.

The next assay deals with Follistatin (Homo sapiens) (UniProt P19883). The assay can be described thus: FST protein binding to printed compounds – biochemical, small-molecule microarray, 635/667 nm fluorescence, primary screen (AID 1132). The following applies: 635 nm fluorescence, higher = more signal.
Follistatin (Homo sapiens), sequence (P19883 whole entry, looked up): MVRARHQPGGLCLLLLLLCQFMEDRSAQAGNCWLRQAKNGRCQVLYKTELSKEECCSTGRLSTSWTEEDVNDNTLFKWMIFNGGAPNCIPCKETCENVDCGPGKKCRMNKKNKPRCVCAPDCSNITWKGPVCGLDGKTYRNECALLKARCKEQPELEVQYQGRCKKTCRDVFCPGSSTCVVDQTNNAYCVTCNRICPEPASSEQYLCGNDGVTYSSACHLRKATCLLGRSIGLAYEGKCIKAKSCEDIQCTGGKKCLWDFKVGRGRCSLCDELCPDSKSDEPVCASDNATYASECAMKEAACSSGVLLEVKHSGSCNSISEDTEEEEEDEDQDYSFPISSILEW
`COC(=O)c1c2oc(c1C(=O)OC)C(=O)N(Cc1ccccc1)Cc1cn(nn1)C[C@H](Cc1ccccc1)NC(=O)N[C@H](CO)CC2`: the composite z-score stood at 0.183.

For `O=C1O[C@H](c2ccccc2)[C@H](c2ccccc2)N2[C@H]1[C@@H](C(=O)Nc1nc3ccccc3s1)[C@]1(C(=O)Nc3ccc(C#CC4(O)CCCCCC4)cc31)[C@H]2c1ccccc1OCCO`, the composite z-score stood at 1.3.

Turning to `O=C1O[C@@H](c2ccccc2)[C@@H](c2ccccc2)N2[C@@H](c3ccccc3OCCO)[C@]3(C(=O)Nc4ccc(C#CCCO)cc43)[C@@H](C(=O)N3CCCCCCC3)[C@H]12`, the composite z-score is 1.55.

On to `CC(C)N1CC=CC23O[C@@H]4C=CCOC(=O)[C@@H]4[C@H]2C(=O)N(CCCO)[C@@H]3C1=O` (stereo partly drawn), for which the composite z-score is -0.0511.

`COc1ccc([Si](C)(C)[C@@H]2[C@@H](CC(=O)N(CCO)Cc3ccccc3)O[C@]3(C(=O)N(Cc4cccc(N5CCOC5=O)c4)c4ccccc43)[C@H]2C)cc1` came in with a composite z-score of 0.583.

In turn, `COC(=O)[C@@]1(Cc2ccc(F)cc2)[C@H]2c3cc(C(=O)N4CCCC4)n(CCN4CNCC4=O)c3C[C@H]2CN1C(=O)c1ccccc1` came in with a composite z-score of -0.0189.

Molecule `C=C[C@@H](COC(C)=O)N(C(=O)OC(C)(C)C)S(=O)(=O)c1ccc(Br)cc1` returned a composite z-score of 1.53.

On to `CN(C)C(=O)[C@]1(CCS(=O)(=O)c2ccccc2)N=C(c2ccc(OCCCO)cc2)O[C@@H]1c1ccccc1N=[N+]=[N-]`, for which the composite z-score was 1.44.

In the case of `O=C1NC(=O)C2C1C=CC(C(O)c1ccco1)N2Nc1ccccn1` (stereo not drawn), the composite z-score was 0.292.

As to `C=CC[C@]1(C(=O)NCCN2CCOCC2)N=C(c2ccc(OCCCO)cc2)O[C@H]1c1ccccc1CN=[N+]=[N-]`, the composite z-score was 1.46.

As for `CCOC(=O)C[C@H]1[C@H](OC(=O)c2ccccc2-c2ccccc2)[C@@H](NC(=O)c2ccc(-c3ccccc3)cc2)c2cc(OCCCO)ccc2N1C(=O)c1ccc2ccccc2n1`, the composite z-score came out at 0.57.

The molecule `CCCC[C@@H](O)C1=C(COc2ccccc2)C[C@H]2C(=O)N(C)C(=O)[C@H]2[C@H]1CO` had a composite z-score of 0.129.

Molecule `COCCOC(=O)N1C(=O)[C@@]2(c3cc(C#Cc4ccc(OC)cc4)ccc31)[C@H](C(=O)Nc1nc3ccccc3s1)[C@H]1C(=O)O[C@H](c3ccccc3)[C@H](c3ccccc3)N1[C@@H]2c1ccc(O)cc1` yielded a composite z-score of 1.29.

In the case of `COC1OC[C@]2(C)[C@H]3C4=C(CN2C(=O)OC(C)(C)C)[C@H](C)C(CO)C(CO)C4CC[C@@H]13` (stereo partly drawn), the composite z-score came out at 1.05.

For the molecule `COCCCNC(=O)[C@]1(CCS(=O)(=O)c2ccccc2)N=C(c2ccc(OCCCO)cc2)O[C@@H]1c1ccccc1N=[N+]=[N-]`, the composite z-score was 0.794.

As to `CCCNC(=O)[C@@]1(c2ccc([N+](=O)[O-])cc2)CC(=O)N(C2CCCCC2)[C@@H]1c1ccc(CO)cc1`, the composite z-score worked out at 1.24.

The molecule `[N-]=[N+]=NCc1ccccc1C[C@@]1(C(=O)N2CCOCC2)N=C(c2ccc(OCCCO)cc2)O[C@@H]1c1ccccc1` gave a composite z-score of 0.734.

`NC(N)=NCCCn1cc(CNC(=O)[C@@H](N)Cc2ccccc2)nn1` had a composite z-score of 1.42.

With `COC(=O)[C@@]1(Cc2ccc(OC)cc2)[C@H]2c3cc(C(=O)N(C)C)n(CCO)c3C[C@H]2CN1C(=O)c1ccccc1`, the composite z-score is -0.603.

In turn, `COCCCNC(=O)[C@@]1(Cc2ccccc2CN=[N+]=[N-])N=C(c2ccc(OCCCO)cc2)O[C@H]1c1ccccc1` yielded a composite z-score of 1.25.

In turn, `C=C[C@@H](OC)[C@H](OC(=O)Nc1ccc(SC)cc1)c1ccc(O)c(F)c1` returned a composite z-score of 1.11.

With `CCCCCCCCCCC(O)C1C=CC2C(=O)N(C)C(=O)C2N1Nc1ccc([N+](=O)[O-])cc1[N+](=O)[O-]` (stereo not drawn), the composite z-score turned out to be 0.0686.

For `O=C(NCc1ccccc1)[C@@H]1c2ccccc2C(=O)N(Cc2ccccc2C(F)(F)F)[C@H]1c1ccc(CO)cc1`, the composite z-score is 0.592.

In turn, `COCCOC(=O)N1C(=O)[C@@]2(c3cc(C#CCCO)ccc31)[C@H](C(=O)Nc1nc3ccccc3s1)[C@H]1C(=O)O[C@H](c3ccccc3)[C@H](c3ccccc3)N1[C@@H]2c1ccccc1OCCO` displayed a composite z-score of 1.12.

In the case of `COCCOC(=O)N1C(=O)[C@@]2(c3cc(C#CCC(C(=O)OC)C(=O)OC)ccc31)[C@H](C(=O)N1CCc3cc(OC)c(OC)cc3C1)[C@H]1C(=O)O[C@H](c3ccccc3)[C@H](c3ccccc3)N1[C@@H]2c1ccc(OCCO)cc1`, the composite z-score was found to be 1.31.

In turn, `COc1ccc(CCNC(=O)[C@@]2(Sc3ccc(C)cc3)CC(=O)N(C3Cc4ccccc4C3)[C@@H]2c2ccc(CO)cc2)cc1` yielded a composite z-score of 1.65.

`CC1=C([C@H](O)CCc2ccccc2)[C@H](CO)[C@@H]2C(=O)N(C)C(=O)[C@@H]2C1` came in with a composite z-score of 0.172.

For `COc1ccccc1CN1C(=O)c2ccccc2[C@@]2(Cc3ccccc3N(CC(F)(F)F)C2=O)[C@@H]1c1ccc(CO)cc1`, the composite z-score stood at 0.666.

The molecule `CC(C)(C)OC(=O)CC[C@]1(C(=O)NCc2ccccc2)N=C(c2ccc(OCCCO)cc2)O[C@H]1c1ccccc1CN=[N+]=[N-]` yielded a composite z-score of 1.48.

As to `O=C(NCC(F)(F)F)[C@@H]1c2ccccc2C(=O)N(Cc2ccc(OC(F)(F)F)cc2)[C@H]1c1ccc(CO)cc1`, the composite z-score turned out to be 1.02.

Regarding `COc1ccc([Si](C)(C)[C@H]2[C@H](CCn3cc([C@H](O)c4ccccc4)nn3)O[C@@]3(C(=O)N(Cc4ccc(N5C(=O)c6cccc7cccc5c67)cc4)c4ccccc43)[C@@H]2C)cc1`, the composite z-score was -0.185.

`CCCCCCc1nc(C2CC2)cc2c1[Si](C(C)C)(C(C)C)O[C@H]2c1ccccc1`: the composite z-score came to 0.0915.

Take `COc1cc2c(cc1OC)CN(C(=O)[C@@H]1[C@H]3C(=O)O[C@H](c4ccccc4)[C@H](c4ccccc4)N3[C@H](c3ccc(OCCO)cc3)[C@@]13C(=O)Nc1ccccc13)CC2`: the composite z-score amounted to 1.31.

In turn, `CCOC(=O)C[C@H]1[C@H](OC(=O)c2ccc(C(=O)c3ccccc3)cc2)[C@@H](NC(=O)Cc2ccc(OC)cc2)c2cc(OCCCO)ccc2N1C(=O)c1ccccc1` showed a composite z-score of -0.17.

As to `Cc1cc(C)c(C(O)C2C=CC3C(=O)NC(=O)C3N2Nc2ccc(Cl)cc2Cl)c(C)c1` (stereo not drawn), the composite z-score was 1.08.

These data come from PubChem BioAssay.
